Experimental data taken from PubChem BioAssay (NCI).
The panel holds about 83,000 compounds, 20% with a hit somewhere; the sample as a whole holds those more often.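 The test compound was applied at a single concentration to cells in 96-well plates for 48 hours, and percent growth was recorded.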 Active and inactive are the calls of the source. How the source made its calls: active means growth percent below 10; inactive means the rest.

What was measured:
Test in all cases: NCI-60 one-dose screen, 48 h (100 = growth as untreated, 0 = no growth, -100 = all killed)
[1] = test system: BT-549 breast; details: 10 µM unless noted
[2] = test system: MDA-MB-435 melanoma; details: 10 µM unless noted
[3] = test system: SW-620 colon; details: 10 µM unless noted
[4] = test system: MCF7 breast; details: 10 µM
[5] = test system: HCT-116 colon; details: 10 µM unless noted
[6] = test system: HCC-2998 colon; details: 10 µM unless noted
[7] = test system: KM12 colon; details: 10 µM unless noted

Measured: growth

O=C(NN1C(=O)CSC1c1ccc(Cl)cc1)c1[nH]c2ccc(F)cc2c1-c1ccccc1 (stereo not given)
inactive: [1] 50.9% | [2] 44.9% | [3] 77.8% | [4] 14.6% | [5] 31.6% | [7] 44.8%
active: [6] 6.69%

COC(=O)[C@@H]1CCCN1C(=O)[C@H]1CCCN1C(=O)[C@@H](Cc1c[nH]c2ccccc12)NC(=S)Nc1cc(C(F)(F)F)cc(C(F)(F)F)c1
inactive: [1] 78.9% | [2] 31.9% | [3] 63.1% | [4] 25.3% | [5] 36.9% | [6] 20.8% | [7] 40.1%

COc1cccc(-c2nn(C)c3sc(C(=O)NCCN4CCN(c5ccccc5F)CC4)cc23)c1
active: [2] -55.7% | [6] -41.1%
inactive: [1] 90.8% | [3] 74.6% | [4] 15.1% | [5] 33.5% | [7] 54.2%

O=NN(Cc1cccnc1)C(=O)NC1CCCCC1
inactive: [1] 112% | [2] 108% | [3] 107% | [4] 92.9% | [5] 104% | [6] 107% | [7] 109%

COC(=O)c1ccc(NC(=O)CSc2nc3ccccc3c(=O)n2-c2ccccc2)cc1
inactive: [1] 94.4% | [2] 104% | [3] 105% | [4] 106% | [5] 97.7% | [6] 98.8% | [7] 99.8%

CNCCNc1nc2ccccc2c2c(=O)c3cccc(OC)c3sc12
active: [2] -72.7% | [3] -80.1% | [4] -67.5% | [5] -68.2% | [6] -52.3% | [7] -47.9%
inactive: [1] 73.1%

COc1ccc(/C=C2/SC(=O)N(CC(=O)N3CCN(c4cc5c(cc4F)c(=O)c(C(=O)O)cn5C4CC4)CC3)C2=O)cc1
inactive: [1] 96.1% | [2] 102% | [3] 98.2% | [4] 96% | [5] 100% | [6] 105% | [7] 105%

O=C(Nc1ccc(N2CCNCC2)cn1)c1[nH]ncc1Nc1ncnc2sc3c(c12)CCC3
active: [2] -63.2% | [3] -76.1% | [4] -34% | [5] -75%
inactive: [1] 85.4% | [6] 33.8% | [7] 53.4%

CCOC(=O)C1=C(C)N=c2s/c(=C\c3cc(Cl)ccc3O)c(=O)n2C1c1ccc(OC)cc1 (stereo not given)
inactive: [1] 102% | [2] 107% | [3] 103% | [4] 93.2% | [5] 72.2% | [6] 98.6% | [7] 94.2%

O=C(NC1CCN(Cc2ccccc2)CC1)c1cc(C(=O)NC2CCN(Cc3ccccc3)CC2)cc(C(=O)NC2CCN(Cc3ccccc3)CC2)c1
inactive: [1] 70.5% | [2] 70.4% | [3] 84.6% | [4] 57.3% | [5] 66.1% | [6] 107% | [7] 90.8%

CCCCN1CCN(c2ccc3nc(-c4ccc5nc(-c6ccc(C(F)(F)F)cc6)[nH]c5c4)[nH]c3c2)CC1
active: [1] -53.2% | [2] -85.3% | [3] -76.9% | [4] -74.3% | [5] -70.7% | [6] -84% | [7] -88.3%

Cc1ccc(NCCNCC(O)CO)c2c(=O)c3ccccc3sc12 (stereo not given)
inactive: [1] 63.2% | [7] 15.4%
active: [2] -26% | [3] -78.7% | [4] -53.6% | [5] -66.1% | [6] -75.1%

COc1ccc(CCN2C(=O)/C(=C/c3ccc(C4Oc5ccccc5C5CC(c6cccc(OC)c6)=NN54)cc3)SC2=S)cc1 (stereo not given)
inactive: [1] 108% | [2] 104% | [3] 98.4% | [4] 93% | [5] 102% | [6] 98.6% | [7] 105%

CCOC(=O)C(CC(=O)O)=C(C(=O)OCC)C(=O)OCC
inactive: [1] 122% | [2] 103% | [3] 105% | [4] 92% | [5] 99.8% | [6] 104% | [7] 103%

COc1ccccc1C(=O)/C=C/c1ccccc1
inactive: [1] 77.5% | [2] 78.4% | [3] 67.4% | [4] 28.6% | [5] 37% | [6] 103% | [7] 55.2%

COC(=O)[C@H](NC(=O)C1(C)CCC[C@]2(C)[C@H]3C[C@H]4C(C(C)C)=C[C@]3(CC[C@@H]12)[C@@H]1C(=O)CCC(=O)[C@@H]14)C(C)C (stereo not given in full)
inactive: [1] 106% | [2] 104% | [3] 106% | [4] 98.2% | [5] 106% | [6] 104% | [7] 105%

COc1ccc2occ(C3=C(c4c[nH]c5ccccc45)C(=O)NC3=O)c2c1
active: [2] 1.76%
inactive: [1] 35.7% | [3] 22.6% | [4] 21.6% | [5] 26.5% | [6] 74.5% | [7] 20.8%

Cc1ccc(C)c(-c2csc(Nc3ccc(C)c(C)c3)n2)c1
active: [2] -58.3% | [3] -33% | [4] -30.3% | [5] 3.25%
inactive: [1] 64.6% | [6] 27.6% | [7] 59.5%

Nc1ccc(-c2nc3cc(Oc4ccc(Oc5ccc6[nH]c(-c7ccc(N)cc7)nc6c5)cc4)ccc3[nH]2)cc1
inactive: [1] 105% | [2] 109% | [3] 98.4% | [4] 85.1% | [5] 97% | [6] 106% | [7] 104%

COc1cc(NC(=O)CCSc2nc3ccccc3c(=O)n2CCc2ccccn2)cc(OC)c1OC
inactive: [1] 73.4% | [2] 101% | [3] 101% | [4] 62.4% | [5] 85.5% | [6] 97.5% | [7] 99.8%

Nc1nc(-c2ccccc2Br)nn1-c1nc2ccccc2s1
inactive: [1] 100% | [2] 95% | [3] 104% | [4] 78.4% | [5] 103% | [6] 110% | [7] 101%

COc1cccc2c(=O)c3c(sc12)c(NCCCNCCO)nc1ccccc13
inactive: [1] 84.8% | [2] 15% | [5] 31.5% | [6] 37.9% | [7] 31.3%
active: [3] -73.9% | [4] -13.6%

Nc1ncnc(N)c1NC(=O)c1ccc(OCc2ccccc2)cc1
inactive: [1] 107% | [2] 109% | [3] 98.1% | [4] 103% | [5] 111% | [6] 115% | [7] 104%

COc1cc(C(=O)O/N=C(\N)Cc2cccc3ccccc23)cc(OC)c1OC
active: [2] -85.2% | [3] -76.7% | [4] -85.7% | [5] -71.4% | [6] -82.5% | [7] -68.4%
inactive: [1] 56.4%

COc1cccc(C2=NN3C(C2)c2ccccc2OC3c2ccc(/C=C3\SC(=O)NC3=O)cc2)c1 (stereo not given)
inactive: [1] 97.1% | [2] 105% | [3] 97.8% | [4] 90.7% | [5] 109% | [6] 106% | [7] 94.6%

COc1ccc(-c2nsc3c2NC(=O)CC3c2ccc3c(c2)OCCO3)cc1 (stereo not given)
inactive: [1] 27.8% | [3] 35.7% | [4] 24.7% | [5] 12.7% | [6] 33.5% | [7] 20.6%
active: [2] -46.6%

CCOc1ccc(Nc2ccnc3cc(Cl)ccc23)cc1
inactive: [1] 14.4% | [3] 14.5% | [6] 12.2%
active: [2] -7.51% | [4] 4.41% | [5] 9.4% | [7] 6.96%

O=C(Nc1ccc(Cl)cc1)c1cc2ccccc2cc1OP(=O)(O)O
inactive: [1] 11.7% | [2] 15.8% | [3] 42.3% | [4] 54% | [5] 10.8% | [6] 47.9% | [7] 56.2%

COc1ccc(C2=Nn3c(NN)nnc3SC2)cc1
inactive: [1] 108% | [2] 103% | [3] 112% | [4] 91.4% | [5] 112% | [6] 111% | [7] 101%

N#C/C(=C\c1c(-c2ccccc2)[nH]c2ccccc12)S(=O)(=O)c1ccccc1
inactive: [1] 51.7% | [3] 28.6% | [4] 14% | [5] 36.8% | [6] 57% | [7] 25.1%
active: [2] 7.27%

Cc1cccc(NC(=O)c2sc3nc4c(cc3c2N)CCCC4)c1C
active: [2] -40.6% | [7] 8.85%
inactive: [1] 37.5% | [3] 23.7% | [4] 17.1% | [5] 14.8% | [6] 22.8%

c1ccc2c(c1)oc1cc3sccc3nc12
inactive: [1] 89.5% | [2] 99.7% | [3] 96.6% | [4] 99.8% | [5] 96.7% | [6] 118% | [7] 108%

CCn1c(-c2nonc2Nc2ccc(OC)cc2)nc2ccccc21
inactive: [1] 103% | [2] 96.8% | [3] 104% | [4] 110% | [5] 97.4% | [6] 111% | [7] 106%

COC(=O)/C(=C\c1c(-c2ccccc2)[nH]c2ccccc12)S(C)(=O)=O
inactive: [1] 45.7% | [3] 20.4% | [4] 15.6% | [5] 17.4% | [6] 44.7%
active: [2] 4.05% | [7] 4.53%

COc1ccc(Cn2cc(Cn3c(=O)c(-c4nc5ccccc5[nH]4)cc4ccccc43)nn2)c(OC)c1OC
active: [1] -12.2% | [2] -79.6% | [5] 5.1% | [6] -11.7% | [7] 4.44%
inactive: [3] 16.9% | [4] 17.1%
